# Target: TMEM147
# Test: pooled miR-30 sensor sort-seq; sequence = guide strand
# Details: shRNA
# Also: reference of the scale not given here.
row,Sequence,sensor-assay potency score (higher = more potent)
1,TGTGGTACAGATCATAGCGTGT,-0.505
2,TAATGGACCAGACTGATGTTGG,-0.822
3,TCTGGATGTACTTCCAGTCAAA,-1.49
4,TTGGAGTCTATGCTCATCTGGA,-0.274
5,TCATAGCGTGTTATCATCCAGA,-0.557
6,TTATCATCCAGACCTGAGCAGA,-0.978
7,TTGTAGGTGATGAAGTAGGGGA,-0.423
8,TATCAGGTCTGCCACATCCACG,-1.57
9,TTGTACTCGGACAGGCCGCTGC,-1
10,TAGAGCTGCCCAACTGCCCAGC,-1.02
11,TAGACCTATCAGGTCTGCCACA,-1.51

# Target: TMEM156
# Test: as above
# Details: shRNA
row,Sequence,sensor-assay potency score (higher = more potent)
1,TAGATTGCAAACACACTTCCAG,0.703
2,TAGTTTATCGATTTCTCCTTGC,-0.128
3,TTAAGAGAACAGATGTAGGTTT,0.112
4,TTTGCTTTCACTTCCATTGATC,-0.423
5,AATGTGTATACAATCATTCGGG,-0.0136
6,TTTTATATCCATCTCCAGGTGC,-0.346
7,TTTATCGATTTCTCCTTGCTTG,0.0129
8,TACACTGAAGTTAAAGTGCTGA,0.144

# From the OligoGym collection
